Molecules are shown by their SMILES. Compounds without any hit were thinned out: in the full panel of roughly 83,000, 20% have a hit.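 Interpretation: 100, growth as untreated; towards 0, rising growth inhibition; 0, no net growth; 0 to -100, cell death. Compounds scoring below 10 were considered active.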 Values without a mark were called inactive. Activity calls are given as the source filed them.

Some test systems named below: NCI-H23 lung; NCI-H226 lung; NCI-H322M lung; HOP-62 NSCLC; NCI-H460 lung; HOP-92 NSCLC; NCI-H522 lung; A549/ATCC NSCLC; 786-0 renal; COLO 205 colon; DU-145 prostate; K-562 leukemia; MALME-3M melanoma; MDA-MB-231 breast; RXF 393 renal; SF-268 CNS; SF-295 CNS; SF-539 CNS; UACC-257 melanoma; M14 melanoma.
Experiment in all cases: NCI-60 one-dose screen, 48 h (100 = growth as untreated, 0 = no growth, -100 = all killed)
Settings in all cases: 10 µM unless noted

For the compound `C=C1C(=O)O[C@H]2[C@H]1CC/C(COC(=O)CCCCCCC(=O)OC/C1=C/CC[C@@]3(C)O[C@H]3[C@H]3OC(=O)C(=C)[C@@H]3CC1)=C\CC[C@@]1(C)O[C@@H]21`, the growth was 25.1% in the experiment with NCI-H23 lung; 65.2% with NCI-H226 lung; 99.5% in the experiment with NCI-H322M lung; 83.6% in the experiment with HOP-62 NSCLC; 77.7% in the experiment with NCI-H460 lung; 34% in the experiment on HOP-92 NSCLC. The growth is -81% (active) in the experiment with NCI-H522 lung; 97.2% in the experiment on A549/ATCC NSCLC; 20.9% in the experiment on 786-0 renal; -64.6% (active) in the experiment on COLO 205 colon; 40.4% in the experiment with DU-145 prostate; 2.63% (active) in the experiment on K-562 leukemia. The growth with MALME-3M melanoma is -2.86% (active); with MDA-MB-231 breast, -1.66% (active); with RXF 393 renal, -72.8% (active); with SF-268 CNS, 54.2%; with SF-295 CNS, 94.9%; in the experiment with SF-539 CNS, 21.1%. The growth with UACC-257 melanoma is 70.7%; in the experiment with M14 melanoma, 30.6%.
As for `COc1ccc(-c2cc(C(=O)N3N=C(c4ccc(N)cc4)CC3c3ccc(OC)cc3)c3cc(OC)ccc3n2)cc1` (stereo not given), the growth is 48.6% with NCI-H23 lung; 94.9% in the experiment on NCI-H226 lung; 93.3% in the experiment with NCI-H322M lung; 60.1% in the experiment on HOP-62 NSCLC; 85.4% with NCI-H460 lung; 56% with HOP-92 NSCLC. The growth is 29.5% in the experiment with NCI-H522 lung; 76.6% in the experiment on A549/ATCC NSCLC; 18.9% in the experiment with 786-0 renal; 96.3% in the experiment on COLO 205 colon; 80.2% in the experiment with DU-145 prostate; 11.8% in the experiment on K-562 leukemia. Further, the growth in the experiment on MALME-3M melanoma was 71.3%; in the experiment with MDA-MB-231 breast, 73.6%; with RXF 393 renal, 68.2%; in the experiment on SF-268 CNS it was 54.9%; with SF-295 CNS it was 64.1%; in the experiment on SF-539 CNS, 34%. Further, the growth was 60.8% with UACC-257 melanoma and 38.4% in the experiment on M14 melanoma.
Take `N#Cc1c(-c2ccc(F)cc2)nc(N/N=C/c2cccc(O)c2)nc1N1CCOCC1`: the growth was 99.9% in the experiment with NCI-H23 lung; 100% with NCI-H226 lung; 81.4% in the experiment with NCI-H322M lung; 92% in the experiment on HOP-62 NSCLC; 98.3% in the experiment on NCI-H460 lung; 64.4% in the experiment on HOP-92 NSCLC. The growth in the experiment with NCI-H522 lung was 69.5%; in the experiment on A549/ATCC NSCLC it was 82.3%; in the experiment with 786-0 renal, 65.1%; in the experiment with COLO 205 colon it was 73.4%; in the experiment on DU-145 prostate it was 65.9%; in the experiment with K-562 leukemia it was 67.5%. In addition, the growth in the experiment on MALME-3M melanoma was 100%; with MDA-MB-231 breast it was 96.8%; in the experiment on RXF 393 renal, 53.9%; with SF-268 CNS, 88.3%; in the experiment with SF-295 CNS, 98.9%; in the experiment on SF-539 CNS it was 78.4%. Moreover, the values for the growth with UACC-257 melanoma and in the experiment on M14 melanoma were 88.8% and 85.6%, respectively.
For `C=C(C)[C@@H]1CC[C@]2(C(=O)OCCCC[P+](c3ccccc3)(c3ccccc3)c3ccccc3)CC[C@]3(C)[C@H](CC[C@@H]4[C@@]5(C)CC[C@H](OC(=O)C(Cl)Cl)C(C)(C)[C@@H]5CC[C@]43C)[C@@H]12`, the growth with NCI-H23 lung was -16.5% (active); in the experiment with NCI-H226 lung, -78.5% (active); with NCI-H322M lung, 2.79% (active); with HOP-62 NSCLC, -0.785% (active); with NCI-H460 lung it was -41.1% (active); in the experiment with HOP-92 NSCLC, -67.4% (active). The growth was -38.3% (active) in the experiment on NCI-H522 lung; 0.629% (active) in the experiment on A549/ATCC NSCLC; -77.9% (active) in the experiment with 786-0 renal; -74.4% (active) in the experiment on COLO 205 colon; 14.4% in the experiment with DU-145 prostate; -35.9% (active) in the experiment with K-562 leukemia. In addition, the growth in the experiment with MALME-3M melanoma is -85.7% (active); in the experiment on MDA-MB-231 breast, -49.8% (active); in the experiment with RXF 393 renal, -80.8% (active); in the experiment on SF-268 CNS, -15.7% (active); in the experiment with SF-295 CNS it was -76.9% (active); in the experiment with SF-539 CNS it was -44.2% (active). The growth was -61% (active) in the experiment on UACC-257 melanoma and -56.1% (active) in the experiment with M14 melanoma.
On to `Oc1ccccc1-c1nc2c3ccccc3c3ccccc3c2o1`, for which the growth was 85.5% in the experiment on NCI-H23 lung; 85.8% in the experiment with NCI-H226 lung; 92.4% with NCI-H322M lung; 101% in the experiment on HOP-62 NSCLC; 69.6% with NCI-H460 lung; 83.8% in the experiment on HOP-92 NSCLC. Further, the growth with NCI-H522 lung was 99.3%; in the experiment with A549/ATCC NSCLC, 90.9%; with 786-0 renal it was 99.2%; with COLO 205 colon, 85.7%; with DU-145 prostate it was 104%; in the experiment with K-562 leukemia, 88.1%. For the same compound, the growth with MALME-3M melanoma was 91.9%; in the experiment on MDA-MB-231 breast it was 81.7%; in the experiment on RXF 393 renal it was 109%; in the experiment on SF-268 CNS it was 89.8%; in the experiment with SF-295 CNS, 115%; in the experiment with SF-539 CNS, 105%. The growth with UACC-257 melanoma was 101%; in the experiment with M14 melanoma, 103%.
For `COc1cc(-c2csc(NC(=O)Nc3ccc(Cl)cc3)n2)cc(OC)c1OC`, the growth was 11.3% with NCI-H23 lung; 32.6% in the experiment on NCI-H226 lung; 64.8% in the experiment on NCI-H322M lung; 38.5% in the experiment with HOP-62 NSCLC; 24.9% in the experiment with NCI-H460 lung; 7.26% (active) with HOP-92 NSCLC. For the same compound, the growth is 3.25% (active) in the experiment on NCI-H522 lung; 17.8% with A549/ATCC NSCLC; 47.5% in the experiment on 786-0 renal; 13.2% in the experiment with COLO 205 colon; 36.3% in the experiment on DU-145 prostate; 9.22% (active) with K-562 leukemia. For the same compound, the growth is 61.3% in the experiment with MALME-3M melanoma; 45.5% in the experiment with MDA-MB-231 breast; 23.4% in the experiment on RXF 393 renal; 51.2% with SF-268 CNS; 18% in the experiment with SF-295 CNS; 48.8% in the experiment with SF-539 CNS. Also, the results for the growth in the experiment on UACC-257 melanoma and in the experiment on M14 melanoma were 22.9% and 21.1%, respectively.
In the case of `O=C(CCCCCCCCC(=O)Nc1cccc(C2=NCCN2)c1)Nc1cccc(C2=NCCN2)c1`, the growth in the experiment on NCI-H23 lung was 75.8%; with NCI-H226 lung, 101%; with NCI-H322M lung it was 105%; in the experiment on HOP-62 NSCLC, 102%; in the experiment with NCI-H460 lung it was 93.6%; with HOP-92 NSCLC it was 90.5%. In addition, the growth was 70.3% with NCI-H522 lung; 96.6% in the experiment on A549/ATCC NSCLC; 100% with 786-0 renal; 92.2% in the experiment with COLO 205 colon; 99.8% with DU-145 prostate; 73.1% in the experiment on K-562 leukemia. Besides, the growth with MALME-3M melanoma is 69.8%; in the experiment on MDA-MB-231 breast it was 101%; in the experiment on RXF 393 renal, 108%; in the experiment on SF-268 CNS, 103%; in the experiment on SF-295 CNS it was 99.9%; in the experiment on SF-539 CNS, 108%. Further, the growth in the experiment with UACC-257 melanoma was 95.6%; in the experiment on M14 melanoma, 97.1%.

For the origin of these results see PubChem BioAssay (NCI).
